Test systems include DU-145 prostate; K-562 leukemia; MALME-3M melanoma; MDA-MB-231 breast; RXF 393 renal; SF-268 CNS; SF-295 CNS; SF-539 CNS; UACC-257 melanoma; M14 melanoma.
Holding throughout (test): NCI-60 one-dose screen, 48 h (100 = growth as untreated, 0 = no growth, -100 = all killed)
What all share (conditions): 10 µM unless noted

Consider eleven compounds from PubChem BioAssay (NCI).

This is part of a sample that, as a whole, favours compounds with a hit. Of some 83,000 tested, about 20% had one in any assay.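 The test compound was applied at a single concentration to cells in 96-well plates for 48 hours, and percent growth was recorded.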 A number with no mark means an inactive call. Active and inactive are the calls of the source. How the source made its calls: active means growth percent below 10; inactive means the rest.

As for `FC(F)(F)c1cc2c(Cl)ncnc2n1CCN1CCCCC1`, the growth is 50% in the assay on DU-145 prostate; 0.547% (active) in the assay on K-562 leukemia; 86.9% in the assay on MALME-3M melanoma; 38.8% in the assay on MDA-MB-231 breast; 80.8% in the assay with RXF 393 renal; 9.33% (active) in the assay with SF-268 CNS. Further, the growth in the assay on SF-295 CNS is 80.9%; in the assay with SF-539 CNS, 73.4%; with UACC-257 melanoma, 73.6%; in the assay on M14 melanoma it was 24.1%.

With `COc1ccc(S(=O)(=O)Nc2ccc(-c3ccc4c(c3)NC(=O)/C4=C\c3ccc[nH]3)cc2)cc1OC`, the growth with DU-145 prostate was 10.4%; with K-562 leukemia it was 28.7%; in the assay with MALME-3M melanoma, -16.2% (active); in the assay with MDA-MB-231 breast, -46.1% (active); with RXF 393 renal, -23% (active); in the assay on SF-268 CNS, 65%. Also, the growth in the assay on SF-295 CNS is 56.1%; with SF-539 CNS, -46.5% (active); in the assay on UACC-257 melanoma, -10.7% (active); in the assay with M14 melanoma it was 0.851% (active).

Regarding `COc1ccc(-c2nc3ccc(-c4nnc(SCc5ccccc5)o4)cc3[nH]2)cc1OC`, the growth in the assay with DU-145 prostate was 17.2%; with K-562 leukemia, 56.8%; with MALME-3M melanoma, 15.9%; in the assay on MDA-MB-231 breast, -34.4% (active); in the assay on RXF 393 renal it was -34.1% (active); in the assay with SF-268 CNS, 35.2%. Besides, the growth in the assay on SF-295 CNS is 55.4%; with SF-539 CNS, -44.5% (active); in the assay with UACC-257 melanoma, 78.4%; in the assay with M14 melanoma it was 40.7%.

Turning to `COc1ccc(C(=O)NNC(=O)CSc2nc3sc4c(c3c(=O)n2-c2ccc(Cl)cc2)CCCC4)cc1`, the growth with DU-145 prostate is 89%; with K-562 leukemia it was 56.7%; in the assay on MALME-3M melanoma it was 60.3%; in the assay on MDA-MB-231 breast, 44%; in the assay on RXF 393 renal, 82.2%; in the assay with SF-268 CNS, 84.3%. In addition, the growth with SF-295 CNS is 94.7%; in the assay with SF-539 CNS it was -55.2% (active); with UACC-257 melanoma, 100%; with M14 melanoma it was 77.4%.

Take `COc1cc(/C=C/C(=O)c2ccc(S(=O)(=O)NCCNc3nc(N(C)C)nc(N4CCOCC4)n3)cc2)cc(OC)c1OC`: the growth in the assay with DU-145 prostate was 13.8%; with K-562 leukemia, -67.8% (active); in the assay on MALME-3M melanoma, 41.2%; in the assay with MDA-MB-231 breast, -82% (active); with RXF 393 renal it was -100% (active); in the assay on SF-268 CNS, -3.35% (active). In addition, the growth with SF-295 CNS was -68.1% (active); in the assay on SF-539 CNS, -87.3% (active); in the assay on UACC-257 melanoma it was -26.5% (active); with M14 melanoma it was -54.7% (active).

`Nc1cc2ccccc2c(=O)n1NC(=O)c1ccc(Br)cc1`: the growth is 109% with DU-145 prostate; 101% in the assay on K-562 leukemia; 89.7% with MALME-3M melanoma; 66.8% with MDA-MB-231 breast; 112% with RXF 393 renal; 89.8% with SF-268 CNS. The growth in the assay with SF-295 CNS is 103%; with SF-539 CNS it was 67.5%; with UACC-257 melanoma it was 104%; with M14 melanoma, 91.7%.

Consider `Cc1cnc2ccc(Oc3ccccc3-c3ccccc3)nn12`, for which the growth in the assay with DU-145 prostate is 115%; in the assay on K-562 leukemia, 101%; with MALME-3M melanoma it was 100%; with MDA-MB-231 breast it was 109%; with RXF 393 renal, 107%; in the assay on SF-268 CNS it was 106%. For the same compound, the growth in the assay with SF-295 CNS was 97.5%; in the assay with SF-539 CNS, 104%; in the assay with UACC-257 melanoma, 116%; with M14 melanoma, 99.6%.

On to `Nc1nn2c(-c3cc4cc(Br)ccc4oc3=O)ccnc2c1N=Nc1ccc(S(N)(=O)=O)cc1`, for which the growth in the assay with DU-145 prostate was 99.7%; in the assay with K-562 leukemia, 53.9%; with MALME-3M melanoma, 70.5%; in the assay on MDA-MB-231 breast, -8.56% (active); with RXF 393 renal, 87.1%; in the assay on SF-268 CNS, 78.5%. Moreover, the growth in the assay on SF-295 CNS is 62.2%; in the assay with SF-539 CNS, 55.1%; in the assay with UACC-257 melanoma it was 101%; with M14 melanoma, 62.2%.

In the case of `COc1cc(/C=N/NC(=O)c2ccc(OCc3nc4ccc(C)cc4[nH]3)cc2)cc(OC)c1OC`, the growth was 62.2% in the assay on DU-145 prostate; 17.7% in the assay on K-562 leukemia; 4.8% (active) with MALME-3M melanoma; 87.8% in the assay with MDA-MB-231 breast; 39.6% with RXF 393 renal; 78.7% in the assay on SF-268 CNS. For the same compound, the growth in the assay on SF-295 CNS was 40.4%; in the assay on SF-539 CNS, 49.2%; in the assay on UACC-257 melanoma, 11.3%; in the assay on M14 melanoma, 33%.

Regarding `COc1ccc2c(c1)c(-c1cc(N)n3nc(-c4c[nH]c5ccccc45)cc3n1)cn2C`, the growth was -46.6% (active) in the assay on DU-145 prostate; 1.75% (active) with K-562 leukemia; -89.9% (active) in the assay on MALME-3M melanoma; -75.7% (active) in the assay on MDA-MB-231 breast; -79% (active) in the assay on RXF 393 renal; -41.1% (active) in the assay with SF-268 CNS. In addition, the growth is -76.9% (active) with SF-295 CNS, -97.1% (active) in the assay on SF-539 CNS, -89.6% (active) with UACC-257 melanoma and -71.2% (active) in the assay on M14 melanoma.

With `COc1ccc2nc(NC(=O)c3ccc(N(C)C)cc3)sc2c1`, the growth in the assay on DU-145 prostate was 83.4%; in the assay on K-562 leukemia it was 60.2%; with MALME-3M melanoma, 72.7%; in the assay on MDA-MB-231 breast, 92.7%; in the assay on RXF 393 renal, 110%; in the assay with SF-268 CNS it was 90.2%. Moreover, the growth in the assay on SF-295 CNS was 59%; in the assay on SF-539 CNS, 90%; with UACC-257 melanoma it was 80.6%; in the assay with M14 melanoma it was 87.4%.
